Assay results as given in PubChem BioAssay (Tox21).
Results filed as inconclusive are left out. Calls of active or inactive are those of the source. Unless noted, calls follow the shape of the full dose curve.

What was measured:
[1] = Nuclear factor erythroid 2-related factor 2/antioxidant responsive element (Nrf2/ARE) small molecule agonists: qHTS cell viability counter screen in human keratinocytes (AID 1919968; active = well fitted curve in the direction sought with a large enough effect in the repeat runs; an effect the other way counts as inactive or inconclusive; also: nearly all actives have a fitted effect of over 55% in size)
Method in brief: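 Cytotoxicity was multiplexed with the Nrf2/ARE luciferase assay in the same wells. Stably transfected HaCaT keratinocytes were treated with test compounds for 23 h at 37 C. Cell viability was then measured by CellTiter-Fluor fluorescence.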

[2] = target: Gonadotropin-releasing hormone receptor (Homo sapiens) (UniProt P30968); assay: Human gonadotropin-releasing hormone receptor (GnRHR) small molecule agonists, calcium flux assay in GnRHR-HEK293 cells (AID 1920063); also: nearly all actives have a fitted effect of over 35% in size
Gonadotropin-releasing hormone receptor (Homo sapiens), sequence (P30968 whole entry, looked up): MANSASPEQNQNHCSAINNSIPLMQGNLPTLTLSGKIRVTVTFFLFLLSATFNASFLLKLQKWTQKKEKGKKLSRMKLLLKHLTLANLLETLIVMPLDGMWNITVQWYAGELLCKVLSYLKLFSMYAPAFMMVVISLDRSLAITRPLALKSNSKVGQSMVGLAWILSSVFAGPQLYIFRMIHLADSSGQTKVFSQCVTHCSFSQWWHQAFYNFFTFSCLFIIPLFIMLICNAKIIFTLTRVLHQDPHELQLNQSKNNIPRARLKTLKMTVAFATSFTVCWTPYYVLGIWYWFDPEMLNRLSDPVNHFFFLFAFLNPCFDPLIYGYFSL
Method in brief: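 Agonist activity was measured as intracellular calcium flux in HEK293 cells engineered to stably express human GnRHR. After dye loading for 1 hour at 37 C, compounds in DMSO were added and fluorescence was followed for 3 minutes.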

[3] = G protein-coupled receptor (GPCR) small molecule agonists, calcium flux assay: HEK293 wild type cell line counter screen (AID 1920065)
Method in brief: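 Seed cells, incubate 18 h (37 C, 5% CO2); add calcium dye, 1 h at 37 C; pin-transfer compounds, ATP control or DMSO; read fluorescence 480/540 nm each second for 3 min.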

[4] = p53 small molecule agonists, cell-based qHTS assay with human liver microsomes (AID 1963577)
Method in brief: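 p53RE-bla reporter cells were pre-incubated 5 h at 37 C, then treated with compounds plus human liver microsomes (0.5 mg/mL final) and NADPH (0.5 mg/mL final) for 16 h at 37 C. Beta-lactamase activity was read by LiveBLAzer fluorescence after 2 h at room temperature.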

[5] = p53 small molecule agonists, cell-based qHTS assay with rat liver microsomes (AID 1963578)
Method in brief: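 p53RE-bla cells were exposed to compounds together with rat liver microsomes (0.5 mg/mL final) and NADPH (0.5 mg/mL final) for 16 h at 37 C, then read by LiveBLAzer beta-lactamase fluorescence after 2 h at room temperature.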

[6] = p53 small molecule agonists, cell-based qHTS assay with human liver microsomes: qHTS cell viability counter screen (AID 1963579); also: nearly all actives have a fitted effect of over 45% in size
Method in brief: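 p53RE-bla cells (4,000/well) were pre-incubated 5 h at 37 C, then given compounds in DMSO plus human liver microsomes (0.5 mg/mL final) and NADPH (0.5 mg/mL final) for 16 h at 37 C. Viability was read by CellTiter-Glo luminescence.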

[7] = p53 small molecule agonists, cell-based qHTS assay with rat liver microsomes: qHTS cell viability counter screen (AID 1963580); also: nearly all actives have a fitted effect of over 45% in size
Method in brief: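 Luminescent ATP readout (CellTiter-Glo, 30 min at room temperature) reports viability of p53RE-bla HCT-116 cells after 16 h at 37 C with test compounds under metabolic activation by rat liver microsomes and NADPH at 0.5 mg/mL final each.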

[8] = p53 small molecule agonists, cell-based qHTS assay: qHTS cell viability counter screen (AID 1963581); also: nearly all actives have a fitted effect of over 45% in size
Method in brief: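 Viability was counter-screened in parallel with the p53 agonist reporter by measuring intracellular ATP luminescence in the same HCT-116 p53RE-bla wells after 16 h compound treatment at 37 C.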

[9] = target: 5-hydroxytryptamine receptor 2A (Homo sapiens) (UniProt P28223); assay: 5-hydroxytryptamine receptor 2A (HTR2A) small molecule antagonists, cell-based qHTS assay (AID 1963586); also: nearly all actives have a fitted effect of over 45% in size
5-hydroxytryptamine receptor 2A (Homo sapiens), sequence (P28223 whole entry, looked up): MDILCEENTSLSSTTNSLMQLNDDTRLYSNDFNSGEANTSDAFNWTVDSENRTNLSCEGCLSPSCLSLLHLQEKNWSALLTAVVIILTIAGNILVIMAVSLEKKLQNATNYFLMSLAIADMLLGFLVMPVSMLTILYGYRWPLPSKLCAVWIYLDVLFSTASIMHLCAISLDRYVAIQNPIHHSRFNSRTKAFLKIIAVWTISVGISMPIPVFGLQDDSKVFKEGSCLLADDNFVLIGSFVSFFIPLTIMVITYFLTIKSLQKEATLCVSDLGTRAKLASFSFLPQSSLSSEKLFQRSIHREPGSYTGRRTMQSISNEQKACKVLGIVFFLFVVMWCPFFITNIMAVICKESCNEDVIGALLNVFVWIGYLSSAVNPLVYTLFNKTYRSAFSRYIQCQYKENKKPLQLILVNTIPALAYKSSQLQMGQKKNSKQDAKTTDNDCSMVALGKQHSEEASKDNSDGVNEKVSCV
Method in brief: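 CHO cells stably expressing human HTR2A were plated for 18 h at 37 C, then loaded with calcium dye for 1 h. Compounds were preincubated 5 min at room temperature before DOI (4 nM solution) was added. Kinetic fluorescence was read for 3 min.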

[10] = target: Muscarinic acetylcholine receptor M1 (Homo sapiens) (UniProt P11229); assay: Cholinergic receptor muscarinic 1 (CHRM1) small molecule antagonists, cell-based qHTS assay (AID 1963588); also: nearly all actives have a fitted effect of over 40% in size
Muscarinic acetylcholine receptor M1 (Homo sapiens), sequence (P11229 whole entry, looked up): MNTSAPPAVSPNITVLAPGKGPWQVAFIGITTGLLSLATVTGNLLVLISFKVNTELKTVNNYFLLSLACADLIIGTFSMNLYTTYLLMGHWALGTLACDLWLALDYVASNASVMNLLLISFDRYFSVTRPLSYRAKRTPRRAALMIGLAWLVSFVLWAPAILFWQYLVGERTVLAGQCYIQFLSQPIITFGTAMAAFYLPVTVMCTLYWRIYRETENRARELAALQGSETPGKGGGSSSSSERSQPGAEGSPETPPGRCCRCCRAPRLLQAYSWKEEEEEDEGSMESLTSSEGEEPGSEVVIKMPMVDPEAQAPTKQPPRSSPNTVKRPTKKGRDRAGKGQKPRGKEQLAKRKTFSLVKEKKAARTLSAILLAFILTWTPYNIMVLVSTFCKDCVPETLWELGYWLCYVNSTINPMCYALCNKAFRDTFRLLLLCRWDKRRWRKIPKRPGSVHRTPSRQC
Method in brief: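 Compounds were tested at 15 concentrations in three independent runs. Dye-loaded CHRM1-CHO cells were exposed 5 min at room temperature before stimulation by acetylcholine added at 50nM. Intracellular calcium was read kinetically on FDSS for 3 min.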

[11] = cAMP Responsive Elements (CRE) small molecule antagonists, cell-based qHTS assay (AID 1963591; active = well fitted inhibition curve with a large enough effect in the signal ratio in the repeat runs, not every such curve was filed as active; the % refers to the signal ratio)
Method in brief: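 Cells (CRE-bla HEK 293T, DMEM with 10% dialyzed FBS and 25 mM HEPES) are seeded and incubated 18 h. Compounds are added with NKH477 agonist at 0.25 uM final for 3 h, then FRET substrate for 2 h.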

[12] = target: Beta-2 adrenergic receptor (Homo sapiens) (UniProt P07550); assay: Adrenergic beta2 receptor (ADRB2) small molecule antagonists, cell-based qHTS assay (AID 1963592); also: nearly all actives have a fitted effect of over 50% in size; also: potency is read from the fitted curve at half-maximal effect
Beta-2 adrenergic receptor (Homo sapiens), sequence (P07550 whole entry, looked up): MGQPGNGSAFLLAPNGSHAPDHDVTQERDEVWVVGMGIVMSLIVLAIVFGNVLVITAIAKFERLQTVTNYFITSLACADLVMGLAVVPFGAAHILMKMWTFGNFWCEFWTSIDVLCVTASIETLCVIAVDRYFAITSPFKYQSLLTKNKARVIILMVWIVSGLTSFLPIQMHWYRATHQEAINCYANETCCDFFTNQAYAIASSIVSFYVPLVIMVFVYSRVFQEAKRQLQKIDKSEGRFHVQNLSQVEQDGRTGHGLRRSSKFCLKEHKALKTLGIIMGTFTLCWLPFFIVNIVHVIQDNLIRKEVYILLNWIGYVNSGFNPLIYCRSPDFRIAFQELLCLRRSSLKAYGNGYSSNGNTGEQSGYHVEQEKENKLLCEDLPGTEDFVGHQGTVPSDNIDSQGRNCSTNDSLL
Method in brief: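 Assay format: CHO-ADRB2 cells, 18-20hr seeding at 37C/5% CO2, then compound plus 1nM isoproterenol agonist mix for 0.5hr RT. Homogeneous time-resolved fluorescence cAMP detection after 1hr, expressed as 665/615 nm ratio.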

[13] = target: Beta-2 adrenergic receptor (Homo sapiens) (UniProt P07550); assay: Adrenergic beta2 receptor (ADRB2) small molecule agonists, cell-based qHTS assay (AID 1963593);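 also: CHO cells stably overexpressing human ADRB2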
Method in brief: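 CHO cells stably over-expressing ADRB2 were plated overnight at 37C, then dosed with compounds plus a stimulation mix containing 100uM IBMX and 25uM Ro-20-1724 for 0.5hr at room temperature. cAMP was measured by HTRF competition, 1hr.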

[14] = target: D(2) dopamine receptor (Homo sapiens) (UniProt P14416); assay: Dopamine D2 receptor (DRD2) small molecule agonists, cell-based qHTS assay (AID 1963594); also: nearly all actives have a fitted effect of over 35% in size
D(2) dopamine receptor (Homo sapiens), sequence (P14416 whole entry, looked up): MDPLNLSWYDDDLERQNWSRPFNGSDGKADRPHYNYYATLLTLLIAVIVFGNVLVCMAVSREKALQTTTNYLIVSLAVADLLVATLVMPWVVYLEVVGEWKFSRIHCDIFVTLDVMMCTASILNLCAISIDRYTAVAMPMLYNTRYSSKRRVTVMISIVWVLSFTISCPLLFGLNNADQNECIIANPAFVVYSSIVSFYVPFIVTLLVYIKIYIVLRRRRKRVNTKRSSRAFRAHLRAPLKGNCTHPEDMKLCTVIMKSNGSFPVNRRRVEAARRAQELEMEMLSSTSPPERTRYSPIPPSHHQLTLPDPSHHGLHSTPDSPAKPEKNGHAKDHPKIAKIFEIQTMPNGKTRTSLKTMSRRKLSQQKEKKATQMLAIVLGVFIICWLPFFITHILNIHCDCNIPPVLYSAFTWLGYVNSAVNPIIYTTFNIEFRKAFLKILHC
Method in brief: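 HEK293 cells stably expressing DRD2 were cultured 24 h at 37 C, then given Ro20-1724 (0.1 mM final) and compounds for 10 min at room temperature. NKH477 (200nM) was then added for 30 min. cAMP was read by HTRF.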

[15] = target: D(2) dopamine receptor (Homo sapiens) (UniProt P14416); assay: Dopamine D2 receptor (DRD2) small molecule antagonists, cell-based qHTS assay (AID 1963595; active = well fitted inhibition curve with a large enough effect in the signal ratio in the repeat runs, with a control signal flat; the % refers to the signal ratio)
Method in brief: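 HEK293 cells stably expressing DRD2 were preincubated with 0.1 mM Ro20-1724, then with compound for 10 min at room temperature. Cells were stimulated with 200 nM NKH477 plus 12 nM quinpirole for 30 min, and cAMP was read by HTRF.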

[16] = target: KiSS-1 receptor (Homo sapiens) (UniProt Q969F8); assay: Human kisspeptin (KISS1R) small molecule agonists, calcium flux assay in KISS1R-HEK293 cells (AID 1920064; active = well fitted curve in the direction sought with a large enough effect in the repeat runs; an effect the other way counts as inactive or inconclusive)
KiSS-1 receptor (Homo sapiens), sequence (Q969F8 whole entry, looked up): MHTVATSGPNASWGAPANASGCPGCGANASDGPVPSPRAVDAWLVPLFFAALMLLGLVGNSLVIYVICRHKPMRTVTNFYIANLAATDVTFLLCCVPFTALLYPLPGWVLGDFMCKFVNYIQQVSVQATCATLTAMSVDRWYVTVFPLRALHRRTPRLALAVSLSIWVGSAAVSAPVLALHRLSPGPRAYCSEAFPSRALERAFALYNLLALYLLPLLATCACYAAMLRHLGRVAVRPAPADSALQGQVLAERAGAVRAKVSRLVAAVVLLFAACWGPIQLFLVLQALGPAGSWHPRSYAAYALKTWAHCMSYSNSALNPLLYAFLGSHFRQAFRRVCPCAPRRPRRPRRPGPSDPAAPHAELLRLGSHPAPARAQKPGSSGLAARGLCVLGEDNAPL
Method in brief: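 Agonist activity is monitored as intracellular calcium rise in engineered HEK293 cells carrying human KISS1R. Cells are dye-loaded for 1 h at 37 C before compound addition, and fluorescence is recorded for 3 min.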

[17] = target: 5-hydroxytryptamine receptor 2A (Homo sapiens) (UniProt P28223); assay: 5-hydroxytryptamine receptor 2A (HTR2A) small molecule agonists, cell-based qHTS assay (AID 1963587); also: nearly all actives have a fitted effect of over 30% in size
Method in brief: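 HTR2A-CHO cells, plated 18 h at 37 C/5% CO2, dye-loaded 1 h at 37 C; compounds in DMSO added by pin tool (agonist mode). Intracellular calcium flux read as kinetic fluorescence on FDSS over 2 min at 1 s intervals.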

[18] = target: Muscarinic acetylcholine receptor M1 (Homo sapiens) (UniProt P11229); assay: Cholinergic receptor muscarinic 1 (CHRM1) small molecule agonists, cell-based qHTS assay (AID 1963589); also: nearly all actives have a fitted effect of over 35% in size
Method in brief: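 Cells were plated and incubated 18 h at 37 C/5% CO2, loaded with calcium dye for 1 h at 37 C, then treated with compounds in DMSO. Fluorescence was recorded kinetically at 1 sec intervals.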

[19] = cAMP Responsive Elements (CRE) small molecule agonists, cell-based qHTS assay (AID 1963590)
Method in brief: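 Cells carrying a CRE-driven beta-lactamase reporter (HEK 293T) are seeded, incubated overnight (18 h), and treated with test compounds for 3 h at 37 C; reporter activity is then detected with a FRET substrate after 2 h at room temperature.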

[20] = p53 small molecule agonists, cell-based qHTS assay (AID 1963582; active = well fitted activation curve with a large enough effect in the signal ratio in the repeat runs, not every such curve was filed as active; the % refers to the signal ratio)
Method in brief: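 Cells carrying a p53-responsive bla reporter are treated with test compounds for 16 h at 37 C; beta-lactamase activity is then detected with LiveBLAzer B/G FRET substrate after 2 h at room temperature.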

Measured: Potency

CCCCCCCCCCC(=O)O
inactive: [1] | [2] | [3] | [4] | [5] | [6] | [7] | [8] | [9] | [10] | [11] | [12] | [13] | [14] | [15]

CN(C)CCCOc1nn(Cc2ccccc2)c2ccccc12
active: [12] 26.6 µM
inactive: [1] | [2] | [16] | [3] | [5] | [6] | [7] | [9] | [17] | [10] | [18] | [19] | [14] | [15]

O=C(Cn1ccnc1[N+](=O)[O-])NCCO
inactive: [1] | [16] | [3] | [4] | [5] | [6] | [7] | [8] | [20] | [9] | [17] | [18] | [19] | [11] | [12] | [14] | [15]

CC(C)(C)C(=O)OCOC(=O)[C@@H]1N2C(=O)[C@@H](NC(=O)[C@H](N)c3ccccc3)[C@H]2SC1(C)C
inactive: [1] | [2] | [16] | [4] | [5] | [6] | [7] | [8] | [20] | [9] | [17] | [10] | [18] | [12] | [13] | [14] | [15]

CC(C)=CCC/C(C)=C/COC=O
inactive: [1] | [2] | [16] | [4] | [5] | [6] | [7] | [8] | [20] | [17] | [10] | [18] | [19] | [11] | [12] | [14] | [15]

CC(C)=CC(=O)C=C(C)C
inactive: [1] | [2] | [3] | [4] | [6] | [7] | [8] | [20] | [10] | [18] | [19] | [11] | [12] | [13] | [14]

CC(C)(O)C(=O)c1ccccc1
inactive: [1] | [2] | [16] | [3] | [4] | [7] | [8] | [20] | [9] | [17] | [10] | [18] | [19] | [11] | [12] | [14] | [15]

O=C1c2ccccc2C(=O)C1c1ccccc1
inactive: [1] | [2] | [3] | [4] | [5] | [6] | [7] | [8] | [20] | [19] | [11] | [12] | [13] | [14] | [15]

CCOc1cc(OCC)c(C(=O)CCC(=O)O)cc1OCC
inactive: [1] | [2] | [16] | [4] | [5] | [6] | [7] | [8] | [20] | [9] | [17] | [10] | [18] | [12] | [13] | [14] | [15]

OC(CCN1CCCC1)(c1ccccc1)C1CCCCC1 (stereo not given)
inactive: [1] | [2] | [16] | [4] | [5] | [7] | [8] | [20] | [9] | [17] | [10] | [18] | [19] | [12] | [14]

CC(=O)Nc1ccc(C)cc1C
inactive: [1] | [2] | [16] | [3] | [4] | [7] | [8] | [20] | [9] | [17] | [18] | [19] | [11] | [12] | [14] | [15]

CCCCOC(=O)C(C)O (stereo not given)
inactive: [1] | [2] | [16] | [3] | [5] | [6] | [7] | [8] | [20] | [9] | [17] | [19] | [11] | [12] | [13] | [14] | [15]

O=C1CC2(CCCC2)CC(=O)N1
inactive: [1] | [2] | [16] | [3] | [5] | [7] | [8] | [20] | [9] | [17] | [10] | [18] | [19] | [11] | [12] | [14] | [15]
